The text below walks through data of PubChem BioAssay (NCI).

About 83,000 compounds went through this panel and 20% of them were active in at least one assay; those are over-represented in the sample as a whole.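 How to read the values: 0–100, growth inhibition (40 = 60% inhibited); 0, no net growth; -100 to 0, cell death (-40 = 40% of starting cells died; -100 = all dead).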 Values without a mark were called inactive. Calls of active or inactive are those of the source. Rule for the calls: active = growth percent below 10; inactive = the rest.

What all share (experiment): NCI-60 one-dose screen, 48 h (100 = growth as untreated, 0 = no growth, -100 = all killed)
What all share (conditions): 10 µM unless noted

Experiment [1] deals with NCI-H23 lung.
Experiment [2] deals with NCI-H226 lung.
The subject of experiment [3] is NCI-H322M lung.
Experiment [4] relates to HOP-62 NSCLC.
The subject of experiment [5] is NCI-H460 lung.
Experiment [6] relates to HOP-92 NSCLC.
Experiment [7] has as its system NCI-H522 lung.
The subject of experiment [8] is A549/ATCC NSCLC.
Experiment [9] deals with 786-0 renal.
The test system of experiment [10] is COLO 205 colon.
In experiment [11] the test system is DU-145 prostate.
For experiment [12], the system named is K-562 leukemia.
Experiment [13] has as its system MALME-3M melanoma.
Experiment [14] concerns MDA-MB-231 breast.
Experiment [15] relates to RXF 393 renal.
In experiment [16] the test system is SF-268 CNS.
Experiment [17] relates to SF-295 CNS.
The test system of experiment [18] is SF-539 CNS.
Experiment [19] relates to UACC-257 melanoma.
In experiment [20] the test system is M14 melanoma.

Take `ClCc1cccc2c(CCl)cccc12`: the growth was 61.5% in experiment [1]; 74.9% in experiment [2]; -4.83% (active) in experiment [3]; 54.5% in experiment [4]; 16.7% in experiment [5]; 89.4% in experiment [6]. Moreover, the growth in [7] is 79.4%; in [8], 57.7%; in experiment [9], -74.3% (active); in [10], 77.9%; in [11], 32.6%; in [12], 79.2%. The growth is 90.6% in experiment [13]; 92.3% in [14]; 61% in [15]; 64.3% in [16]; 58.6% in [17]; 61.6% in [18]. The growth was 70% in experiment [19] and 25.8% in [20].
As to `Cc1ccc2nc(-c3ccc(N=Cc4ccccc4O)cc3)sc2c1`, the growth was 84.4% in [1]; 70.7% in experiment [2]; 82.8% in experiment [3]; 77.9% in experiment [4]; 104% in experiment [5]; 78.1% in experiment [6]. Further, the growth in experiment [7] was 61.3%; in [8], 71.9%; in experiment [9], 77.5%; in experiment [10] it was 140%; in experiment [11], 96.8%; in [12], 84.8%. The growth in experiment [13] is 90.3%; in experiment [14], 62.2%; in experiment [15], 83.4%; in experiment [16], 97.7%; in experiment [17] it was 109%; in experiment [18], 89.3%. Further, the growth in experiment [19] was 78.8%; in experiment [20], 78.4%.
In the case of `C=CCc1cc(OC)c(O)c(OC)c1`, the growth in [1] is 105%; in experiment [2], 93.8%; in experiment [3], 124%; in experiment [4], 97.4%; in experiment [5] it was 108%; in [6], 105%. Also, the growth was 92.2% in experiment [7]; 83.9% in experiment [8]; 102% in experiment [9]; 105% in [10]; 107% in [11]; 119% in [12]. Besides, the growth in experiment [13] is 95.1%; in experiment [14], 104%; in [15], 119%; in experiment [16] it was 97%; in experiment [17] it was 97.3%; in experiment [18], 92.1%. Besides, the growth in experiment [19] and in experiment [20] was 101% in each case.
On to `CCOC(=O)CSCCC#N`, for which the growth is 95.3% in [1]; 98.3% in [2]; 101% in experiment [3]; 82.3% in experiment [4]; 106% in experiment [5]; 102% in experiment [6]. Also, the growth was 96.3% in [7]; 101% in [8]; 93.5% in experiment [9]; 107% in experiment [10]; 108% in [11]; 112% in [12]. In addition, the growth in experiment [13] was 106%; in [14] it was 110%; in experiment [15], 97.8%; in [16], 101%; in [17] it was 94.7%; in experiment [18], 92.2%. Besides, the growth was 95.4% in experiment [19] and 94.9% in experiment [20].
With `Cc1ccc(S(N)(=O)=O)cc1Cl`, the growth in [1] was 111%; in experiment [2], 105%; in experiment [3], 121%; in [4], 110%; in experiment [5], 113%; in experiment [6], 101%. Further, the growth in [7] was 98.6%; in experiment [8], 92.9%; in experiment [9], 100%; in experiment [10], 104%; in [11], 120%; in [12], 92.3%. Further, the growth was 116% in experiment [13]; 98% in [14]; 125% in [15]; 108% in experiment [16]; 113% in [17]; 106% in experiment [18]. Also, the growth was 109% in experiment [19] and 105% in experiment [20].
In the case of `C#CC(O)c1ccccc1` (stereo not given), the growth in [1] was 106%; in experiment [2], 99.7%; in experiment [3], 104%; in experiment [4], 108%; in [5], 104%; in experiment [6] it was 85.9%. For the same molecule, the growth in [7] was 102%; in experiment [8] it was 101%; in experiment [9], 95.6%; in experiment [10] it was 108%; in experiment [11], 110%; in [12], 99.3%. Besides, the growth is 99.7% in experiment [13]; 101% in [14]; 112% in [15]; 112% in experiment [16]; 110% in experiment [17]; 99.7% in [18]. Besides, the results for the growth in [19] and in [20] were 102% and 101%, respectively.
With `CCN1CCCC(N2c3ccccc3Sc3ccccc32)C1` (stereo not given), the growth in experiment [1] is 103%; in experiment [2], 113%; in experiment [3] it was 86%; in experiment [4], 104%; in [5] it was 104%; in experiment [6] it was 74%. The growth in experiment [7] was 94.9%; in [8] it was 103%; in experiment [9], 87.7%; in experiment [10] it was 96.6%; in experiment [11], 94.1%; in experiment [12], 91.8%. Also, the growth was 92.1% in [13]; 76.5% in [14]; 104% in experiment [15]; 103% in [16]; 107% in [17]; 103% in experiment [18]. In addition, the growth in [19] was 104%; in experiment [20], 99.8%.
As for `C=C1CC2(OC1=O)C(=O)N(C)c1ccc(I)cc12` (stereo not given), the growth in experiment [1] was -62.6% (active); in [2], -37.3% (active); in [3], 50.6%; in [4], 58.9%; in experiment [5], -57% (active); in experiment [6], -95.7% (active). The growth in experiment [7] was -56.9% (active); in experiment [8] it was -19.3% (active); in [9] it was -71.5% (active); in experiment [10], -84.2% (active); in [11] it was -95.2% (active); in experiment [12], -50% (active). Besides, the growth is -77.1% (active) in [13]; -2.19% (active) in experiment [14]; -73.4% (active) in experiment [15]; -75% (active) in [16]; 55.4% in experiment [17]; -88.2% (active) in [18]. Further, the growth in experiment [19] was -69.3% (active); in [20], -76.6% (active).
